What all share (assay): DAPPL (digital affinity profiling via proximity ligation, sequencing); 10 mM Tris-HCl pH 7.5, 50 mM NaCl, 1 mM DTT, 4% glycerol, room temperature, 30 min; GST-TFs on glutathione beads, 16-mer random dsDNA library, 0.1% formaldehyde crosslink after washing; high values mean tight binding
One assay deals with T1, FEV (Homo sapiens, UniProt Q99581 1-238).
T1 sequence: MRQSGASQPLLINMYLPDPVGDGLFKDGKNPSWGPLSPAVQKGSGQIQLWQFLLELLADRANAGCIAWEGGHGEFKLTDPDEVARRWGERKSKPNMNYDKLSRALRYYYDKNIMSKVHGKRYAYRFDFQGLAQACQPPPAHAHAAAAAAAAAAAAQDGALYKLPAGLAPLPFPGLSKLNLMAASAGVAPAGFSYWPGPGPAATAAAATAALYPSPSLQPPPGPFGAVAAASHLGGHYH
The conditions noted are these: protein: recombinant; tags: N-terminal GST; dsDNA, one strand shown. The essentials: (§1)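 Pools were built from human transcription factors expressed in yeast as GST fusions, captured on glutathione beads and DNA-barcoded, along with a tag-only sample. Incubation with 200 nmole of a 16-mer random double-stranded DNA library lasted 30 min at room temperature in Tris/NaCl/DTT/glycerol buffer, and was followed by washing, 0.1% formaldehyde crosslinking, proximity ligation, PCR amplification and Illumina NextSeq500 sequencing. Binding signal is the quotient of each hexamer's read frequency for a factor and its frequency for the tag-only sample.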

A further assay has as its target ETV5 (Homo sapiens, UniProt P41161 1-510). The conditions noted are these: protein: recombinant; tags: N-terminal GST; dsDNA, one strand shown. The essentials:
as §1

In the next assay the target is HSF1 (Homo sapiens, UniProt Q00613 1-529). The note with it: protein: recombinant; tags: N-terminal GST; chain copies: 3; dsDNA, one strand shown. Summed up:
as §1

Another assay addresses T2, SPIC (Homo sapiens, UniProt Q8N5J4 1-248).
T2 sequence: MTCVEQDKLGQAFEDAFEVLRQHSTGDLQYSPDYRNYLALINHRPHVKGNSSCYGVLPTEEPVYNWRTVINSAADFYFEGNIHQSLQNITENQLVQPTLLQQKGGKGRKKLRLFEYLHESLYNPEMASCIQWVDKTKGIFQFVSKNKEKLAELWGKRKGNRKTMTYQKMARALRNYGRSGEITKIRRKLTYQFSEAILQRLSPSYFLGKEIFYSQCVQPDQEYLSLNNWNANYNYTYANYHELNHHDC
The note with it: protein: recombinant; tags: N-terminal GST; dsDNA, one strand shown. The essentials: as §1

A further assay deals with ELF4 (Homo sapiens, UniProt Q99607 1-663). The conditions noted are these: protein: recombinant; tags: N-terminal GST; dsDNA, one strand shown. The essentials: as §1
In another assay the target is T3, ELK4 (Homo sapiens, UniProt P28324-2 1-405).
T3 sequence: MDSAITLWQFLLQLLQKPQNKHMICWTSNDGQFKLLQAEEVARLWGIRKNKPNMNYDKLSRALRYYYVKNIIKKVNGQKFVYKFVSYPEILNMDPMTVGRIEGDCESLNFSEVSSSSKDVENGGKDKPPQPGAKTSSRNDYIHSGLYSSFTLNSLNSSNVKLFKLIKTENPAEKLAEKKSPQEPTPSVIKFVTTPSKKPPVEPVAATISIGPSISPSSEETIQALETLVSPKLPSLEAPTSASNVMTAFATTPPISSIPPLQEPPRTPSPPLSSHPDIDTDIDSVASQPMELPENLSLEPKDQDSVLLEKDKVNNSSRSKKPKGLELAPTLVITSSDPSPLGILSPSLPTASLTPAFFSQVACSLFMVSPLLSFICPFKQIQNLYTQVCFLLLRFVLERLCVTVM
The note with it: protein: recombinant; tags: N-terminal GST; dsDNA, one strand shown. Summed up:
as §1

The target in a further assay is T4, ETV2 (Homo sapiens, UniProt O00321 1-342).
T4 sequence: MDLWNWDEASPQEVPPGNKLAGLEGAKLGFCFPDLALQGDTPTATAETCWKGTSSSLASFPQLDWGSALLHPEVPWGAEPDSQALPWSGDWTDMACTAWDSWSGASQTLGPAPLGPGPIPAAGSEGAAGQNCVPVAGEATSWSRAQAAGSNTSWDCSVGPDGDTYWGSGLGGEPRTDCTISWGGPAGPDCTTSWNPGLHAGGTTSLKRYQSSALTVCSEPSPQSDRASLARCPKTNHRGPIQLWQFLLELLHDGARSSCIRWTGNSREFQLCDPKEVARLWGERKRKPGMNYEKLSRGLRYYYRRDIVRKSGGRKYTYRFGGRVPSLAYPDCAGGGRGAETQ
The conditions noted are these: protein: recombinant; tags: N-terminal GST; dsDNA, one strand shown. The essentials:
as §1

The target of a further assay is T5, ELF3 (Homo sapiens, UniProt P78545 1-371).
T5 sequence: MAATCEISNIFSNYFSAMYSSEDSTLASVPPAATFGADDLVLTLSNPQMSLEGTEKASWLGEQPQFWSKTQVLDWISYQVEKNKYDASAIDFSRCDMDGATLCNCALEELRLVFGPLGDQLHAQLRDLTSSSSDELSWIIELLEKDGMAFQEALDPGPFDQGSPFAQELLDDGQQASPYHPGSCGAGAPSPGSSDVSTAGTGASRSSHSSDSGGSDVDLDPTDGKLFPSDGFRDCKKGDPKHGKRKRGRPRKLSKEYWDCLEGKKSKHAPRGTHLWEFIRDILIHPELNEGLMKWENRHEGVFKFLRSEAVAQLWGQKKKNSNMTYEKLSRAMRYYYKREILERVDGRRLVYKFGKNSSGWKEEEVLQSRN
The note with it: protein: recombinant; tags: N-terminal GST; dsDNA, one strand shown. Summed up: as §1

In another assay the target is CRX (Homo sapiens, UniProt O43186 1-299). The note with it: protein: recombinant; tags: N-terminal GST; dsDNA, one strand shown. Summed up:
as §1

The target in another assay is ETV1 (Homo sapiens, UniProt P50549 1-477). The note with it: protein: recombinant; tags: N-terminal GST; dsDNA, one strand shown. Summed up:
as §1

In another assay the target is T6, ERF (Homo sapiens, UniProt P50548 1-548).
T6 sequence: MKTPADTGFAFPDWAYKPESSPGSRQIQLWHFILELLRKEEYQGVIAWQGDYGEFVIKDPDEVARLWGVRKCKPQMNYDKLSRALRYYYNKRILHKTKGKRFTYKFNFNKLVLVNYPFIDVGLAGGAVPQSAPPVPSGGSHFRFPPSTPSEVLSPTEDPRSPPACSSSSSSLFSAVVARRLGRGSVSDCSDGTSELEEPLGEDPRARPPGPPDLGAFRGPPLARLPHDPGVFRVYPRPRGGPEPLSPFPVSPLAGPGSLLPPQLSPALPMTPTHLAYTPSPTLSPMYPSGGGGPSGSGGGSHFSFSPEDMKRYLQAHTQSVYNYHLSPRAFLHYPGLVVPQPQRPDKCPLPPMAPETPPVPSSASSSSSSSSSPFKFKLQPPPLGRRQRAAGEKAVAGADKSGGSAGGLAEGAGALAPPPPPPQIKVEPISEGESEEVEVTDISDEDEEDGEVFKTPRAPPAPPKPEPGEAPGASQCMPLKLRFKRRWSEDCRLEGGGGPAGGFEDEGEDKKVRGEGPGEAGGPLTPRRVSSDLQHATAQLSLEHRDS
The conditions noted are these: protein: recombinant; tags: N-terminal GST; dsDNA, one strand shown. Summed up:
as §1

The target in another assay is T7, ETV3L (Homo sapiens, UniProt Q6ZN32 1-361).
T7 sequence: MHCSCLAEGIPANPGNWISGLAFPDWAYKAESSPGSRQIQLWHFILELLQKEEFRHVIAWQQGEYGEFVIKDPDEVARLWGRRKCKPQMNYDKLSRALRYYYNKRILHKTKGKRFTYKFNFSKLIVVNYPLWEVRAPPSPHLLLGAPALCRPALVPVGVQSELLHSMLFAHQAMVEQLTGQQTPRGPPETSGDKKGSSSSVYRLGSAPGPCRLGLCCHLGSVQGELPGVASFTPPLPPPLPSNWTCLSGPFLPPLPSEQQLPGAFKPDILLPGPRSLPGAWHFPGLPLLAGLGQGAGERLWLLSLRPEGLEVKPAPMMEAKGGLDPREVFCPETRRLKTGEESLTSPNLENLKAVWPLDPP
The conditions noted are these: protein: recombinant; tags: N-terminal GST; dsDNA, one strand shown. The essentials:
as §1

A further assay deals with T8, ETS2 (Homo sapiens, UniProt P15036 1-469).
T8 sequence: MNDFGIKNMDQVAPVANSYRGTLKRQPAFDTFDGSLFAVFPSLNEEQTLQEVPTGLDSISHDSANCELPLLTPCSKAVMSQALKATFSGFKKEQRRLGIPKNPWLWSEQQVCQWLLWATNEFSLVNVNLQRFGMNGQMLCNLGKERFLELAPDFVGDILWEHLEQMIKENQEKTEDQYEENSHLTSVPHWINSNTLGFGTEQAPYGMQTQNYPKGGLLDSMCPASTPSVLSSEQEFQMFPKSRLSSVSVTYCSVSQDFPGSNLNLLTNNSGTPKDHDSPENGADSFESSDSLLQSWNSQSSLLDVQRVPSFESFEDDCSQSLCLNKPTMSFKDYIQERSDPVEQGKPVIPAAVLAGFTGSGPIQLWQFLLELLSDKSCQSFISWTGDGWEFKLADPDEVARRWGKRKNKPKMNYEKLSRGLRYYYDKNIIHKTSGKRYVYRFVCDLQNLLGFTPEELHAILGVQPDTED
The conditions noted are these: protein: recombinant; tags: N-terminal GST; dsDNA, one strand shown. Summed up: as §1

A further assay addresses T9, SPDEF (Homo sapiens, UniProt O95238 1-335).
T9 sequence: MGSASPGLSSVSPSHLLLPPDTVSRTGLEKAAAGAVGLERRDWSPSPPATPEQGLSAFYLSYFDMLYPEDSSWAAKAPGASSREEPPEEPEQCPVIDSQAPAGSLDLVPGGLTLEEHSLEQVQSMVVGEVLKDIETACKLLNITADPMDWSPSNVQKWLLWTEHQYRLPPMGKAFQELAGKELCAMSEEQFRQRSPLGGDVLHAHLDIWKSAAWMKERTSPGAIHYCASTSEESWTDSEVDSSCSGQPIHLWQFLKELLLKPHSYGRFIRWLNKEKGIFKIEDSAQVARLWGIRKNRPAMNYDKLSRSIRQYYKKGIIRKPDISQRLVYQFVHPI
The conditions noted are these: protein: recombinant; tags: N-terminal GST; dsDNA, one strand shown. Summed up:
as §1

Another assay deals with T10, ETV7 (Homo sapiens, UniProt Q9Y603 1-341).
T10 sequence: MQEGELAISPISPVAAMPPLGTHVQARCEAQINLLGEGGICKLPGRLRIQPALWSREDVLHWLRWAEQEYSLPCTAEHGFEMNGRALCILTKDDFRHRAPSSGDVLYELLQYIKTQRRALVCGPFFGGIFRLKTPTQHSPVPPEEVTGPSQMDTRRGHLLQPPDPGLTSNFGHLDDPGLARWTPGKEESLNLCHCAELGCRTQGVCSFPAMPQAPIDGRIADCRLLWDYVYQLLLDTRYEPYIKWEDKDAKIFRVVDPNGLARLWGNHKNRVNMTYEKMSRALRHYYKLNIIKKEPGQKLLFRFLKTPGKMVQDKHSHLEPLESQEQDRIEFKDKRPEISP
The conditions noted are these: protein: recombinant; tags: N-terminal GST; dsDNA, one strand shown. Summed up: as §1

A further assay concerns the target T11, ELF5 (Homo sapiens, UniProt Q9UKW6-2 1-255).
T11 sequence: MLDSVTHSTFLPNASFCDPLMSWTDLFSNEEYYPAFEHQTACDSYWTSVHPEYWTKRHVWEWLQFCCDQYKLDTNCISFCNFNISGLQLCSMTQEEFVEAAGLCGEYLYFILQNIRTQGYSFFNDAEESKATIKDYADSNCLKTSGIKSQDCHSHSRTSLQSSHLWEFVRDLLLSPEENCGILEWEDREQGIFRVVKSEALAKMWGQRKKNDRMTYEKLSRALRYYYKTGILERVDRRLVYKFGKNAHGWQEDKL
The conditions noted are these: protein: recombinant; tags: N-terminal GST; dsDNA, one strand shown. Summed up: as §1

The target in the next assay is T12, ETV3 (Homo sapiens, UniProt P41162-2 1-143).
T12 sequence: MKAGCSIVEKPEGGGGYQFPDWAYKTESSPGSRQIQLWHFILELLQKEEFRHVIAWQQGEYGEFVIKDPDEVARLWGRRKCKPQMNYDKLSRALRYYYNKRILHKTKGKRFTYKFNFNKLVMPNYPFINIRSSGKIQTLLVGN
The conditions noted are these: protein: recombinant; tags: N-terminal GST; dsDNA, one strand shown. Summed up: as §1

The next assay concerns the target ETV6 (Homo sapiens, UniProt P41212 1-452). The conditions noted are these: protein: recombinant; tags: N-terminal GST; dsDNA, one strand shown. The essentials:
as §1

Sequence of CRX (O43186 whole entry): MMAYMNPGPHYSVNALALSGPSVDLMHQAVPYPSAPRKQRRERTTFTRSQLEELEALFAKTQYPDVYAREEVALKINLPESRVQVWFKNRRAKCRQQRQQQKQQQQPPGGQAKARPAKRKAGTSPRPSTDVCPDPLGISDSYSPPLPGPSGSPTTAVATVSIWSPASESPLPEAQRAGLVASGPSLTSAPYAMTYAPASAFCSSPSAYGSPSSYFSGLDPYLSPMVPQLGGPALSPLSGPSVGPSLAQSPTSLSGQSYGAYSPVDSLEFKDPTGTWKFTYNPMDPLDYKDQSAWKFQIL
Sequence of ETV6 (P41212 whole entry): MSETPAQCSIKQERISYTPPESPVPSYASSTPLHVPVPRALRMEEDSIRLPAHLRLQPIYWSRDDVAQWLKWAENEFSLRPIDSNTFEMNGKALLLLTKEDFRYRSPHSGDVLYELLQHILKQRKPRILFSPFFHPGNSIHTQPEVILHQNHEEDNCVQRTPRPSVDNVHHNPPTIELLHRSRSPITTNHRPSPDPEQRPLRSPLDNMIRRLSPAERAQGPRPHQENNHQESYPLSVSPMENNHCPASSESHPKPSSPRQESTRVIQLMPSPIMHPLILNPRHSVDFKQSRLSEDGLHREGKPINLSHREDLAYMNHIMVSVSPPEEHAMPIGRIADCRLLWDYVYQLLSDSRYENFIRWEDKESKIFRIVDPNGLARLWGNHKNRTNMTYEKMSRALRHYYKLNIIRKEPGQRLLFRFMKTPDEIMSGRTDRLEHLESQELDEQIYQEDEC
Sequence of ETV5 (P41161 whole entry): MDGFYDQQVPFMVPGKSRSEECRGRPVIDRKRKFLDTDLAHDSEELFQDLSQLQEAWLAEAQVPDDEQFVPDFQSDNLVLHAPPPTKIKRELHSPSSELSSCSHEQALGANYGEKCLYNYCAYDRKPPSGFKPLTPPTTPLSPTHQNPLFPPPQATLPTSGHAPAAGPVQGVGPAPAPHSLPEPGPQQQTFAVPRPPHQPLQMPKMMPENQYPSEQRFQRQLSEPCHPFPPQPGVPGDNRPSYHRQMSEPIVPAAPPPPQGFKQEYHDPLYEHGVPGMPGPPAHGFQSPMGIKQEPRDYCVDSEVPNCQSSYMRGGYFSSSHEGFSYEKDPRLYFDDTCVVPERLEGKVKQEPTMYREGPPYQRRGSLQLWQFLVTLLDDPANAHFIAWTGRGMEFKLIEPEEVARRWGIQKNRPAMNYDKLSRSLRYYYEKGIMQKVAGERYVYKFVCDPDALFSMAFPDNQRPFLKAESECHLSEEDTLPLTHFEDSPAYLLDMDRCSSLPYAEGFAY
Sequence of ELF4 (Q99607 whole entry): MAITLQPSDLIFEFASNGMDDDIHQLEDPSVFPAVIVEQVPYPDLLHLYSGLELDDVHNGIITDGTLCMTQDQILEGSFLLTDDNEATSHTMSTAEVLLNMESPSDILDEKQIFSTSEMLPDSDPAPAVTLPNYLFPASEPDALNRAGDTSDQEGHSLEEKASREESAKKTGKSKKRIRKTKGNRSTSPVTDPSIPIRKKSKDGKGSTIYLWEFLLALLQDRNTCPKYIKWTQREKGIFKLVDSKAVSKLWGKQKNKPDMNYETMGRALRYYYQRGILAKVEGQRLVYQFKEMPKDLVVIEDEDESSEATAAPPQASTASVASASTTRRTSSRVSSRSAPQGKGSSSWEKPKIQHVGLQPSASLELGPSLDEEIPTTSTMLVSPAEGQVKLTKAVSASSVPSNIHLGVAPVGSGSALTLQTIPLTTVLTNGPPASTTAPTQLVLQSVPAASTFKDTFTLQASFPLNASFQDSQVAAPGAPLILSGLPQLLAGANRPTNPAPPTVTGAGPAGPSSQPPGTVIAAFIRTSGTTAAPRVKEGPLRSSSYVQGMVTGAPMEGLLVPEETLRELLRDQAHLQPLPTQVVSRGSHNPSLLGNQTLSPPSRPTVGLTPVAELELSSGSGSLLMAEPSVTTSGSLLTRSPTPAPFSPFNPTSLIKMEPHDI
Sequence of HSF1 (Q00613 whole entry): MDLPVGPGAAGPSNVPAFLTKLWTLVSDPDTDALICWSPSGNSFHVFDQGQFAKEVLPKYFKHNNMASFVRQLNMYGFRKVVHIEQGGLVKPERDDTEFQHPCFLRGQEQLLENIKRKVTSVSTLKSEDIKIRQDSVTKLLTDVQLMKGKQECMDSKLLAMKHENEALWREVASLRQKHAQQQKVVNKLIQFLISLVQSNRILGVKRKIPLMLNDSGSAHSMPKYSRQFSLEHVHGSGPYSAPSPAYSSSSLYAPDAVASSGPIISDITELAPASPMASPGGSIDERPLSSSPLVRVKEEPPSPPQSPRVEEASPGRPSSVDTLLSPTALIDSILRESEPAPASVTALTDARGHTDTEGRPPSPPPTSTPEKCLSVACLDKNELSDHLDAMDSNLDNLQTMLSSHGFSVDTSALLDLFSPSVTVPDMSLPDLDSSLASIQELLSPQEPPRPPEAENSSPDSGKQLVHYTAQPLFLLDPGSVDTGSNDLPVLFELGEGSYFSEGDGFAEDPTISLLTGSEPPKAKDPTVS
Sequence of ETV1 (P50549 whole entry): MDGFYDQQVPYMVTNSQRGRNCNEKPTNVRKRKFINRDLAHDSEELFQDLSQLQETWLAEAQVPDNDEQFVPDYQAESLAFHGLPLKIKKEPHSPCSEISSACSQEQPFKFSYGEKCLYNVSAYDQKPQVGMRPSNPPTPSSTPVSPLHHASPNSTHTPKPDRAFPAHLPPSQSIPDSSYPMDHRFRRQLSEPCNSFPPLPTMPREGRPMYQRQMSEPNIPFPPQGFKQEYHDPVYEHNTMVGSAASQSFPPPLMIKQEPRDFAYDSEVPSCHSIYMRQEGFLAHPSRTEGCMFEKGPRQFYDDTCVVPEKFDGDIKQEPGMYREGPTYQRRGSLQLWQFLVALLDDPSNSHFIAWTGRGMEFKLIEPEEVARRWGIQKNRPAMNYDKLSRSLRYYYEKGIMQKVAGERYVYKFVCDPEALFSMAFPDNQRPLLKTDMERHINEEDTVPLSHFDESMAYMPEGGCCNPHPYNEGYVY

With TTTGTA, the binding signal with FEV is 1.52 fold enrichment (6-mer frequency, TF over GST control); in the assay with ETV5, 1.64 fold enrichment (6-mer frequency, TF over GST control); with HSF1 it was 1.65 fold enrichment (6-mer frequency, TF over GST control); with SPIC it was 1.57 fold enrichment (6-mer frequency, TF over GST control); in the assay with ELF4 it was 1.58 fold enrichment (6-mer frequency, TF over GST control); in the assay with ELK4 it was 1.75 fold enrichment (6-mer frequency, TF over GST control). The binding signal was 1.53 fold enrichment (6-mer frequency, TF over GST control) with ETV2; 1.61 fold enrichment (6-mer frequency, TF over GST control) with ELF3; 1.89 fold enrichment (6-mer frequency, TF over GST control) in the assay with CRX; 1.51 fold enrichment (6-mer frequency, TF over GST control) in the assay with ETV1; 1.63 fold enrichment (6-mer frequency, TF over GST control) with ERF; 1.69 fold enrichment (6-mer frequency, TF over GST control) with ETV3L. For the same sequence, the binding signal with ETS2 was 1.52 fold enrichment (6-mer frequency, TF over GST control); with SPDEF, 1.6 fold enrichment (6-mer frequency, TF over GST control); with ETV7 it was 1.53 fold enrichment (6-mer frequency, TF over GST control); in the assay with ELF5 it was 1.46 fold enrichment (6-mer frequency, TF over GST control); with ETV3 it was 1.63 fold enrichment (6-mer frequency, TF over GST control); in the assay with ETV6, 1.54 fold enrichment (6-mer frequency, TF over GST control).
